Compound activity deposited in PubChem by Milwaukee Institute for Drug Discovery.
Cy5 interf NS3h: Cy5 fluorescence quenchers or enhancers, artefact control for HCV NS3 helicase inhibitor project, biochemical, ChemBridge library, Cy5 readout. Cy5-dT15 DNA with NS3h, fluorescence interference; actives lie on both sides; signal over control mean, under 1 quenches. fluorescence interference ratio at 100 µM. 6% of 16,000 active. AID 720488, 2013;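 active = compound fluorescence over control fluorescence at most 0.8, a quencher, or at least a set upper limit, an enhancer; inactive = ratio between 0.8 and the set upper limit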
NS3h inh CB: HCV NS3 helicase inhibitors, primary screen, biochemical, fluorescence polarization, ChemBridge library; Hepatitis C virus NS3 helicase; NS3h Cy5-dT15 DNA binding; inhibition, % at 100 µM; 1.6% of 16,000 active; AID 687043, 2013;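 active = inhibition above the average over every tested compound plus 3 SD, cut at about 40% in these data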
Numbers stand for hits; i = inactive. Compounds with a hit are over-represented: about 6.9% of the library has one in this group of screens.

SMILES	Cy5 interf NS3h	NS3h inh CB
CC(C)COc1ccc(C(=O)Nc2ccc(Cl)cc2)cc1	i	i
COc1ccc(NC(=O)CSc2nc3ccc(N4C(=O)c5ccccc5C4=O)cc3s2)c([N+](=O)[O-])c1	0.73	i
COC(=O)CN1C(c2ccc(OC)cc2)Nc2ccc(Br)cc2C1c1ccccc1 (stereo unspecified)	i	i
Cc1ccc(/C=C2/C=C(c3ccc(Br)cc3)OC2=O)o1	0.68	i
Cc1ccc(CN2CCN(S(C)(=O)=O)CC2)cc1	0.68	i
Cc1cc2nc(-c3cc(NC(=O)COc4ccc([N+](=O)[O-])cc4)ccc3O)oc2cc1C	i	i
COc1ccc2c(c1)C(NC(=O)C(F)(F)F)CC2=O (stereo unspecified)	0.62	i
COc1ccc(/C(C)=N\N=C2/NC(=O)C(CC(=O)Nc3cc(Cl)ccc3Cl)S2)cc1 (stereo unspecified)	1.2	i
COC(=O)CN(c1ccccc1)S(C)(=O)=O	i	i
Cc1cc(C)c(S(=O)(=O)Nc2cccc([N+](=O)[O-])c2C)c(C)c1	i	i
O=C(Cc1ccccc1)Nc1ccc(C(=O)Nc2nccs2)cc1	0.677	i
O=C(/C=C\Nc1ccc2c(c1)OCO2)c1ccc(F)cc1	i	i
C=CCN(CC=C)Cn1[nH]c(=O)ccc1=O	0.75	i
O=C(Nc1cccc(Br)c1)c1cc([N+](=O)[O-])ccc1Cl	i	i
O=C(/C=C/c1ccccc1)Nc1nnc(C2CCCC2)s1	i	i
CN(C)c1cccc(C(=O)NC2CCCCCC2)c1	i	i
O=C(COc1ccc(Br)cc1)Nc1ccc(F)c([N+](=O)[O-])c1	i	i
O=C(Nc1cc(NC(=O)c2ccccc2)cc(C(=O)Nc2nccs2)c1)c1ccccc1	i	i
O=C(NC(=C(Cl)Cl)S(=O)(=O)c1ccc(Cl)cc1)c1ccccc1	0.79	i
O=C(Nc1nc(-c2ccccc2)c(-c2ccccc2)s1)c1ccccc1F	i	i
CN1C(=O)/C(=C\c2ccccc2OCCOc2ccc(C(C)(C)C)cc2)SC1=S	i	i
CCOc1cc(/C=C(\C#N)c2nn(CCO)c(N)c2C#N)cc(Br)c1OC	i	i
NC(=O)c1ccc(NC(=O)c2ccccc2[N+](=O)[O-])cc1	i	i
COc1ccc(C(=O)Nc2ccc(C(C)C)cc2)cc1[N+](=O)[O-]	i	i
C=CCN1C(=O)NC(=O)/C(=C\c2ccc(OCc3ccccc3Cl)c(OC)c2)C1=O	1.2	i
SMILES	Cy5 interf NS3h	NS3h inh CB
CCOc1cc(OCC)cc(C(=O)Nc2cccc(C(F)(F)F)c2)c1	0.5	i
Cc1ccc(C2CC(C(F)(F)F)n3nc(C(=O)N4CCN(Cc5ccccc5)CC4)cc3N2)cc1 (stereo unspecified)	0.761	i
COc1ccc(/C=C/C(=O)NCC2CCCO2)cc1Br (stereo unspecified)	i	i
COc1ccc(Cl)cc1NC(=O)CN(CCc1ccccc1)S(=O)(=O)c1ccccc1	i	i
CCOc1c(Br)cc(/C=C(\C#N)c2nn(-c3ccccc3)c(N)c2C#N)cc1OC	i	i
Cc1ccccc1NC1(c2ccccc2Cl)C(=O)c2ccccc2C1=O	0.74	i
C=CCSC1=C(C#N)C2(CCCCC2)C(C#N)C(=O)N1 (stereo unspecified)	i	i
COc1ccc(C2C3=C(CC(C)(C)CC3=O)OC3=C2C(=O)CC(C)(C)C3)cc1Br	i	i
CCOc1ccc(N2C(=O)NC(=O)/C(=C\c3ccc(OCc4cccc(C(=O)O)c4)cc3)C2=O)cc1	i	i
O=C1C2C3C=CC(C4CC34)C2C(=O)N1c1ccc(I)cc1 (stereo unspecified)	i	i
COC(=O)C1=C(C(=O)OC)SC(=C2C(=S)C(C)(C)N(C(=O)c3cccc(F)c3)c3c(OC)cccc32)S1	i	i
O=C(O)c1cccc(NC2=C(Cl)C(=O)N(c3ccc(Cl)cc3)C2=O)c1	i	i
COc1cc(/C=C2\NC(=S)NC2=O)ccc1Oc1ccc([N+](=O)[O-])cn1	i	i
Cc1cc(NC(=O)c2ccc(Cl)cc2)ccc1-c1cc2ccccc2oc1=O	0.66	i
CCOc1ccc(NC(=S)NC(=O)/C=C/c2ccc(C)cc2)c([N+](=O)[O-])c1	i	i
C=CCc1c(C)[nH]c2ccc(C(=O)O)cc2c1=O	i	i
Cc1ccc(C)c(Nc2nc3c(s2)CCCC3)c1	0.78	i
COc1ccc(S(=O)(=O)Nc2ccc(C)c(Cl)c2)cc1OC	i	i
CN(C)CC#CC(O)(c1ccccc1)c1ccccc1	i	i
COc1ccc(NC(=O)CN(c2cccc(Br)c2)S(=O)(=O)c2ccccc2)cc1	i	i
Cc1ccc2nc(N3CCCCC3)nc(-c3ccccc3)c2c1	i	i
Cc1ccc(-c2ccccc2)n1-c1ccccc1C(=O)O	i	i
COc1ccccc1C(=O)Nc1cccc(C(F)(F)F)c1	i	i
Cc1cc(C)nc(N=C(N)Nc2ccc(C(=O)O)cc2)n1	i	i
O=C(Nc1ccc(Cl)cc1)Nc1nnc(COc2ccccc2F)s1	i	i
